Target: AgAbp1
Assay: SPOT peptide array binding signal intensity (averaged, normalized) (arbitrary units (background-subtracted, floor 0; scale differs between SH3 domains)); higher = stronger binding of the SH3 domain to the peptide
Outline: (§1)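 Binding signal refers to normalized, background-subtracted spot intensity averaged over replicates, expressed in arbitrary units that differ between domains. GST-fused SH3 domains from four yeast species were incubated at 10 μg/ml overnight at 4°C on cellulose membranes of synthetic 15-mer peptides with cysteines replaced by serines. Bound protein was detected with anti-GST antibody, an HRP anti-mouse secondary and luminol, and quantified with Genespotter.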

Binder | SPOT peptide array binding signal intensity
QPQRTAPKPPISAPR | 2

Target: AgBbc1
Assay: as above
Outline: as §1

Binder | SPOT peptide array binding signal intensity
QPQRTAPKPPISAPR | 170

Target: AgBem1-D1
Assay: as above
Outline: as §1

Binder | SPOT peptide array binding signal intensity
QPQRTAPKPPISAPR | 128

Target: AgBzz1-D1
Assay: as above
Outline: as §1

Binder | SPOT peptide array binding signal intensity
QPQRTAPKPPISAPR | 51

Target: AgBzz1-D2
Assay: as above
Outline: as §1

Binder | SPOT peptide array binding signal intensity
QPQRTAPKPPISAPR | 28

Target: AgCyk3
Assay: as above
Outline: as §1

Binder | SPOT peptide array binding signal intensity
QPQRTAPKPPISAPR | 1

Target: AgFus1
Assay: as above
Outline: as §1

Binder | SPOT peptide array binding signal intensity
QPQRTAPKPPISAPR | 11

Target: AgHof1
Assay: as above
Outline: as §1

Binder | SPOT peptide array binding signal intensity
QPQRTAPKPPISAPR | 4.75

Target: AgHse1
Assay: as above
Outline: as §1

Binder | SPOT peptide array binding signal intensity
QPQRTAPKPPISAPR | 14

Target: AgLsb1
Assay: as above
Outline: as §1

Binder | SPOT peptide array binding signal intensity
QPQRTAPKPPISAPR | 0.5

Target: AgLsb4
Assay: as above
Outline: as §1

Binder | SPOT peptide array binding signal intensity
QPQRTAPKPPISAPR | ≤ 0

Target: AgMyo5
Assay: as above
Outline: as §1

Binder | SPOT peptide array binding signal intensity
QPQRTAPKPPISAPR | 327

Target: AgNbp2
Assay: as above
Outline: as §1

Binder | SPOT peptide array binding signal intensity
QPQRTAPKPPISAPR | 1510

Target: AgRvs167
Assay: as above
Outline: as §1

Binder | SPOT peptide array binding signal intensity
QPQRTAPKPPISAPR | 1

Target: AgSho1
Assay: as above
Outline: as §1

Binder | SPOT peptide array binding signal intensity
QPQRTAPKPPISAPR | 4

Target: AgSla1-D1-D2
Assay: as above
Outline: as §1

Binder | SPOT peptide array binding signal intensity
QPQRTAPKPPISAPR | ≤ 0

Target: AgSla1-D3
Assay: as above
Outline: as §1

Binder | SPOT peptide array binding signal intensity
QPQRTAPKPPISAPR | ≤ 0

Target: CaAbp1-D1
Assay: as above
Outline: as §1

Binder | SPOT peptide array binding signal intensity
QPQRTAPKPPISAPR | ≤ 0

Target: CaAbp1-D2
Assay: as above
Outline: as §1

Binder | SPOT peptide array binding signal intensity
QPQRTAPKPPISAPR | 5

Target: CaBbc1
Assay: as above
Outline: as §1

Binder | SPOT peptide array binding signal intensity
QPQRTAPKPPISAPR | 693

Target: CaBem1-D1
Assay: as above
Outline: as §1

Binder | SPOT peptide array binding signal intensity
QPQRTAPKPPISAPR | 73

Target: CaBzz1-D1
Assay: as above
Outline: as §1

Binder | SPOT peptide array binding signal intensity
QPQRTAPKPPISAPR | 1260

Target: CaBzz1-D2
Assay: as above
Outline: as §1

Binder | SPOT peptide array binding signal intensity
QPQRTAPKPPISAPR | 420

Target: CaCyk3
Assay: as above
Outline: as §1

Binder | SPOT peptide array binding signal intensity
QPQRTAPKPPISAPR | 0.5

Target: CaFus1
Assay: as above
Outline: as §1

Binder | SPOT peptide array binding signal intensity
QPQRTAPKPPISAPR | ≤ 0

Target: CaHof1
Assay: as above
Outline: as §1

Binder | SPOT peptide array binding signal intensity
QPQRTAPKPPISAPR | 0.5

Target: CaHse1
Assay: as above
Outline: as §1

Binder | SPOT peptide array binding signal intensity
QPQRTAPKPPISAPR | ≤ 0

Target: CaLsb1
Assay: as above
Outline: as §1

Binder | SPOT peptide array binding signal intensity
QPQRTAPKPPISAPR | 0.5

Target: CaLsb4
Assay: as above
Outline: as §1

Binder | SPOT peptide array binding signal intensity
QPQRTAPKPPISAPR | ≤ 0

Target: CaMyo5
Assay: as above
Outline: as §1

Binder | SPOT peptide array binding signal intensity
QPQRTAPKPPISAPR | 7.5

Target: CaNbp2
Assay: as above
Outline: as §1

Binder | SPOT peptide array binding signal intensity
QPQRTAPKPPISAPR | 1340

Target: CaRvs167
Assay: as above
Outline: as §1

Binder | SPOT peptide array binding signal intensity
QPQRTAPKPPISAPR | ≤ 0

Target: CaRvs167-3
Assay: as above
Outline: as §1

Binder | SPOT peptide array binding signal intensity
QPQRTAPKPPISAPR | 1

Target: CaSho1
Assay: as above
Outline: as §1

Binder | SPOT peptide array binding signal intensity
QPQRTAPKPPISAPR | 14

Target: CaSla1-D1-D2
Assay: as above
Outline: as §1

Binder | SPOT peptide array binding signal intensity
QPQRTAPKPPISAPR | 291

Target: CaSla1-D3
Assay: as above
Outline: as §1

Binder | SPOT peptide array binding signal intensity
QPQRTAPKPPISAPR | 0.5

Target: ScAbp1
Assay: as above
Outline: as §1

Binder | SPOT peptide array binding signal intensity
QPQRTAPKPPISAPR | 8

Target: ScBbc1
Assay: as above
Outline: as §1

Binder | SPOT peptide array binding signal intensity
QPQRTAPKPPISAPR | 268

Target: ScBem1-D1
Assay: as above
Outline: as §1

Binder | SPOT peptide array binding signal intensity
QPQRTAPKPPISAPR | ≤ 0

Target: ScBzz1-D1
Assay: as above
Outline: as §1

Binder | SPOT peptide array binding signal intensity
QPQRTAPKPPISAPR | 4

Target: ScBzz1-D2
Assay: as above
Outline: as §1

Binder | SPOT peptide array binding signal intensity
QPQRTAPKPPISAPR | 15.5

Target: ScCyk3
Assay: as above
Outline: as §1

Binder | SPOT peptide array binding signal intensity
QPQRTAPKPPISAPR | ≤ 0

Target: ScFus1
Assay: as above
Outline: as §1

Binder | SPOT peptide array binding signal intensity
QPQRTAPKPPISAPR | ≤ 0

Target: ScHof1
Assay: as above
Outline: as §1

Binder | SPOT peptide array binding signal intensity
QPQRTAPKPPISAPR | ≤ 0

Target: ScHse1
Assay: as above
Outline: as §1

Binder | SPOT peptide array binding signal intensity
QPQRTAPKPPISAPR | ≤ 0

Target: ScLsb1
Assay: as above
Outline: as §1

Binder | SPOT peptide array binding signal intensity
QPQRTAPKPPISAPR | ≤ 0

Target: ScLsb2
Assay: as above
Outline: as §1

Binder | SPOT peptide array binding signal intensity
QPQRTAPKPPISAPR | ≤ 0

Target: ScLsb3
Assay: as above
Outline: as §1

Binder | SPOT peptide array binding signal intensity
QPQRTAPKPPISAPR | 58

Target: ScLsb4
Assay: as above
Outline: as §1

Binder | SPOT peptide array binding signal intensity
QPQRTAPKPPISAPR | ≤ 0

Target: ScMyo3
Assay: as above
Outline: as §1

Binder | SPOT peptide array binding signal intensity
QPQRTAPKPPISAPR | 699

Target: ScMyo5
Assay: as above
Outline: as §1

Binder | SPOT peptide array binding signal intensity
QPQRTAPKPPISAPR | 613

Target: ScNbp2
Assay: as above
Outline: as §1

Binder | SPOT peptide array binding signal intensity
QPQRTAPKPPISAPR | 2700

Target: ScPex13
Assay: as above
Outline: as §1

Binder | SPOT peptide array binding signal intensity
QPQRTAPKPPISAPR | 131

Target: ScRvs167
Assay: as above
Outline: as §1

Binder | SPOT peptide array binding signal intensity
QPQRTAPKPPISAPR | ≤ 0

Target: ScSho1
Assay: as above
Outline: as §1

Binder | SPOT peptide array binding signal intensity
QPQRTAPKPPISAPR | 6

Target: ScSla1-D1-D2
Assay: as above
Outline: as §1

Binder | SPOT peptide array binding signal intensity
QPQRTAPKPPISAPR | 1730

Target: ScSla1-D3
Assay: as above
Outline: as §1

Binder | SPOT peptide array binding signal intensity
QPQRTAPKPPISAPR | 25.5

Target: SpAbp1-D1
Assay: as above
Outline: as §1

Binder | SPOT peptide array binding signal intensity
QPQRTAPKPPISAPR | 2.5

Target: SpBbc1
Assay: as above
Outline: as §1

Binder | SPOT peptide array binding signal intensity
QPQRTAPKPPISAPR | 10

Target: SpBzz1-D1
Assay: as above
Outline: as §1

Binder | SPOT peptide array binding signal intensity
QPQRTAPKPPISAPR | 260

Target: SpBzz1-D2
Assay: as above
Outline: as §1

Binder | SPOT peptide array binding signal intensity
QPQRTAPKPPISAPR | 14.5

Target: SpCyk3
Assay: as above
Outline: as §1

Binder | SPOT peptide array binding signal intensity
QPQRTAPKPPISAPR | 0.5

Target: SpHof1
Assay: as above
Outline: as §1

Binder | SPOT peptide array binding signal intensity
QPQRTAPKPPISAPR | ≤ 0

Target: SpHof1-2
Assay: as above
Outline: as §1

Binder | SPOT peptide array binding signal intensity
QPQRTAPKPPISAPR | 7.5

Target: SpHof1-3
Assay: as above
Outline: as §1

Binder | SPOT peptide array binding signal intensity
QPQRTAPKPPISAPR | ≤ 0

Target: SpHse1
Assay: as above
Outline: as §1

Binder | SPOT peptide array binding signal intensity
QPQRTAPKPPISAPR | ≤ 0

Target: SpLsb1
Assay: as above
Outline: as §1

Binder | SPOT peptide array binding signal intensity
QPQRTAPKPPISAPR | ≤ 0

Target: SpLsb4
Assay: as above
Outline: as §1

Binder | SPOT peptide array binding signal intensity
QPQRTAPKPPISAPR | 27.5

Target: SpMyo1
Assay: as above
Outline: as §1

Binder | SPOT peptide array binding signal intensity
QPQRTAPKPPISAPR | 2550

Target: SpNbp2
Assay: as above
Outline: as §1

Binder | SPOT peptide array binding signal intensity
QPQRTAPKPPISAPR | 22.5

Target: SpPex13
Assay: as above
Outline: as §1

Binder | SPOT peptide array binding signal intensity
QPQRTAPKPPISAPR | 1

Target: SpRvs167
Assay: as above
Outline: as §1

Binder | SPOT peptide array binding signal intensity
QPQRTAPKPPISAPR | 2.33

Target: SpSla1-D1-D2
Assay: as above
Outline: as §1

Binder | SPOT peptide array binding signal intensity
QPQRTAPKPPISAPR | ≤ 0

Target: SpSla1-D3
Assay: as above
Outline: as §1

Binder | SPOT peptide array binding signal intensity
QPQRTAPKPPISAPR | ≤ 0

— the supplement of paper PMC4466140
